# According to PubChem BioAssay (NCI):
# The panel holds about 79,000 compounds, 15% with a hit somewhere; the sample as a whole holds those more often. Values without a mark were called inactive. The source made the active and inactive calls. No stated cut-off is given here; in the data, active means growth inhibition above about 70%; inactive means the rest. Where a SMILES comes first, the peptide text is derived from it. [ ]: non-standard residue; d: D form. The star is where a group is joined. ξ: configuration not given here. X15 = COc1ccc(C(N*)c2ccc(OC)cc2)cc1; NMeF = CN[C@@H](Cc1ccccc1)C(=O)O; NMeD = CN[C@@H](CC(=O)O)C(=O)O; NMeV = CN[C@H](C(=O)O)C(C)C; ξNMeV = CNC(C(=O)O)C(C)C; Boc = CC(C)(C)OC(=O)*; ξNMeA = CNC(C)C(=O)O; ξV = CC(C)C(N)C(=O)O
# Key:
# [1] = NCI Yeast Anticancer Drug Screen. Data for the rad50 strain (AID 155);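 further: 0% = growth of vehicle-only cultures of the same strain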; conditions: S. cerevisiae rad50 strain growth inhibition; at 50.0 µM; hits give high values
# Procedure, shortened: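 DNA repair mutant yeast, compound exposure, growth read-out; inhibition is taken relative to vehicle.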
# [2] = NCI Yeast Anticancer Drug Screen. Data for the mec2-1 strain (AID 157); conditions: S. cerevisiae mec2-1 strain, at 50.0 µM, hits give high values
# Procedure, shortened: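 Strain: mec2-1 (DNA repair/cell cycle alteration). Compound exposure, then growth measured; inhibition expressed relative to vehicle.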
# [3] = NCI Yeast Anticancer Drug Screen. Data for the sgs1 mgt1 strain (AID 161);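 further: 0% = growth of cultures given vehicle only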; conditions: S. cerevisiae sgs1 mgt1 strain, at 50.0 µM, hits give high values
# Procedure, shortened: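 Inhibition of yeast growth, normalised to vehicle-treated controls, is reported for a strain bearing genetic alterations in DNA damage repair.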
# [4] = NCI Yeast Anticancer Drug Screen. Data for the cln2 rad14 strain (AID 165);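 further: 0% = growth equal to vehicle treated cultures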; conditions: S. cerevisiae cln2 rad14 strain, at 50.0 µM, hits give high values
# Procedure, shortened: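 Compounds are applied to the cln2 rad14 yeast strain, and growth is then compared with that of vehicle-treated cultures to give inhibition.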
# [5] = NCI Yeast Anticancer Drug Screen. Data for the bub3 strain (AID 167); conditions: S. cerevisiae bub3 mutant strain, at 50.0 µM, hits give high values
# Procedure, shortened: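 In this screen, a yeast mutant lacking normal mitotic checkpoint function is challenged with compound. Relative growth versus vehicle gives the inhibition value.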
# [6] = NCI Yeast Anticancer Drug Screen. Data for the mlh1 rad18 strain (AID 175); conditions: S. cerevisiae mlh1 rad18 strain growth inhibition; at 50.0 µM; hits give high values
# Procedure, shortened: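 Read-out is yeast growth inhibition, calculated against vehicle-only controls. The compound was applied to a strain engineered with DNA damage repair alterations.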
Structure (SMILES),growth inhibition [1],growth inhibition [2],growth inhibition [3],growth inhibition [4],growth inhibition [5],growth inhibition [6]
CCCCn1c(-c2ccccc2)cs/c1=N\NC(=O)Cn1c(C)nc2ccccc21,-30.8%,-8.3%,-8.4%,18.9%,-3.25%,-16.8%
O=C1CCNC(=O)N1,33.7%,-7.35%,4.75%,21.1%,-10.2%,23.4%
CC(=O)Oc1cccc(OC(C)=O)c1,41.8%,38.9%,25.2%,12.1%,6.8%,34.9%
C=C1c2c(cc3c(c2O)c(=O)c2ccccc2n3C)OC1(C)C,-31.2%,-36.6%,-23.1%,-24.3%,-25.8%,-25.4%
O=C(CCCCCC(=O)NO)NO,-0.8%,-6.05%,-7.2%,-20.3%,-9.4%,-1.55%
COc1cc(C(=O)C/C(CCC(=O)Nc2ccc(Cl)cc2Cl)=N/NC(=O)C(N)=O)ccc1O,-12.8%,-2.45%,-34.8%,22.4%,-1.45%,-20.4%
NNC(=O)C(=O)NN=C(C(Cl)(Cl)CO)C(Cl)(Cl)CO,18.9%,-0.65%,15.1%,14.1%,22.3%,20.4%
COc1ccc(/C=N/NC(=O)NNC(=O)c2cc([N+](=O)[O-])cc([N+](=O)[O-])c2)cc1OC,33.2%,13.3%,36.7%,15.4%,3.6%,32.4%
O=C1c2cc(Cl)ccc2-c2cc(Cl)c(Cl)cc21,-0.8%,-2.05%,10.4%,-29.9%,-3.45%,26.6%
CCOC(=O)C(=O)O,12.3%,-9.3%,-4.85%,-7.8%,-5.05%,-5.7%
Nc1ncnc2c1ncn2C1CCC(CP(=O)(O)O)C1 (stereo unspecified),-6.85%,-25.4%,-23.4%,-29.4%,-5.45%,-0.1%
CC1(C)OC(=O)C=C([O-])O1.CC1(C)OC(=O)C=C([O-])O1.O=c1c(O)c(-c2ccc([O-])cc2[O-])oc2cc(O)cc(O)c12.[Ti+4],-45.6%,9.05%,-29.4%,-7.85%,-4.55%,-16.2%
Cc1ccc(COC(=O)Nc2ccc(C)c(NC(=O)OCc3ccc(C)cc3)c2)cc1,14.4%,-1.15%,11.7%,-2.9%,-3.8%,30.1%
O=C1CNC(=O)N1c1ccccc1,7.35%,5.75%,4.4%,-9.2%,5.65%,3.8%
C=CC[N+](CCO)(CCO)CCCCCCCCCCCCCCCCCC,98.4% (active),99% (active),99.2% (active),96.1% (active),98.5% (active),97.8% (active)
O=c1[nH]c2cc(Br)c(Br)cc2c2ccc(Br)cc12,43%,-3.8%,13.7%,1.3%,5.8%,5.15%
COc1ccc(C2(C)C=C(C)C=C(C)C2=O)cc1 (stereo unspecified),-5.1%,2.9%,-12.2%,-15.9%,-9.65%,7.75%
Oc1cccc(Oc2cccc(Oc3cccc(O)c3)c2)c1,-14.4%,-14.2%,-4.3%,-8.65%,8.35%,-7.85%
NC(Cc1cccs1)C(=O)O (stereo unspecified),-31.9%,-21.9%,-27.6%,-43%,-2.5%,-37.1%
CCOC(=O)c1nc(C)oc1C(=O)OCC,0.85%,-12.9%,-14.6%,-13.9%,-7.3%,-3.85%
CN(C)Cc1nsc(N(C)C)n1,-4.9%,-9.1%,-34.2%,-50%,-19.1%,-13.2%

Structure (SMILES),growth inhibition [1],growth inhibition [2],growth inhibition [3],growth inhibition [4],growth inhibition [5],growth inhibition [6]
C#CCNC(=O)NCCCC(NC(C)=O)C(=O)NCc1ccccc1 (stereo unspecified),41%,-12.2%,-4.65%,32.1%,-5.75%,-8.15%
COC1=NS(=O)(=O)C2(O1)c1ccccc1-c1ccccc12,15.2%,17.2%,11.4%,13.2%,25.8%,12.3%
CC1(C)C(=O)CC1C(=O)O (stereo unspecified),4.55%,-0.25%,-0.45%,12.3%,7.5%,8.75%
CC(=O)OCC(=O)C1(O)C(C)CC2C3CCC4CC(=O)CCC4(C)C3=CCC21C (stereo unspecified),43.1%,-16.6%,0.65%,-2.95%,26.1%,23.8%
COc1ccc(C(NC(=O)C[C@@H](C(=O)N(C)C(C)C(=O)O)N(C)C(=O)[C@@H]2CCCN2C(=O)[C@H](C(C)C)N(C)C(=O)C(C(C)C)N(C)C(=O)[C@H](Cc2ccccc2)N(C)C(=O)C(NC(=O)OC(C)(C)C)C(C)C)c2ccc(OC)cc2)cc1 (stereo partly specified) (Boc-[ξV][NMeF][ξNMeV][NMeV]P[NMeD](X15)[ξNMeA]-OH),-30.5%,-23.9%,-20.9%,-7.45%,-6.25%,-31.4%
CC1(C)OCN(c2ccc(Cl)cc2)Cn2c1nc1ccccc12,-6.65%,8.2%,-22.8%,2.5%,-25.9%,-9.25%
COC(=O)C[C@H](C)[C@H](C)CC(=O)O,-17.6%,-19.9%,-1.6%,-7.3%,-0.45%,-12.9%
Nc1[nH]n(-c2ccccc2)c(=O)c1/C=N/C(=S)N=Nc1c(O)[nH]c2ccccc12,1.5%,-0.3%,41%,1.5%,9.35%,24.8%
NC(=S)N/N=C/c1ccc(OC(=O)Cc2ccccc2)cn1,19.7%,-6.6%,10.1%,7.1%,4.55%,16.4%
CCCCNC(=O)NC/C(Br)=C/Br,1.75%,5.15%,1.4%,-3.75%,1.85%,-5.2%
O=C(CCN1CCCC1)c1ccccc1,-25.1%,-15.1%,-11.4%,5.45%,-10.6%,-11.1%
OCCSC1CCCCC1,12.1%,6.35%,-1.55%,0.1%,-16.1%,1.5%
CCCCC(C(C)=O)C(=O)CC (stereo unspecified),26.4%,-25%,8.8%,-23.2%,-20.5%,13.1%
NC(=S)N/N=C1\CCCC1C(O)(C(F)(F)Cl)C(F)(F)Cl (stereo unspecified),65.3%,17.6%,56.1%,35%,29.9%,62.5%
Cn1c(N)c(N=Cc2ccc(Cl)cc2)c(=O)n(C)c1=O,-9.2%,2.35%,-5.5%,-16.5%,-7.75%,-7.4%
O=c1[nH]c2ccccc2c2ccc(Br)cc12,17.4%,-6.1%,-2.65%,7.3%,-3%,18.5%
Cc1nc2c(cc1C(=O)N/N=C/c1ccc([N+](=O)[O-])cc1)c(=O)n(C)c(=O)n2C,-33.4%,-21.8%,-11.9%,-5.75%,-50.9%,18.1%
COc1ccc(/C=C\c2cc(OC)c(OC)c(OC)c2)cc1OC,5.2%,9.05%,-17.7%,3.05%,-13.1%,12%
CC12CC3(C)CC(C)(C1)CC(C(NC(C)(C)C)C(=O)O)(C2)C3 (stereo unspecified),16.8%,20.1%,11.9%,5.7%,18.9%,21.2%
CC(=O)OC1CC2C(C)(CCC3C2(C)CCC2(C)C4CC(C)(C)CCC4(C)CCC32C)C1C (stereo unspecified),-28.2%,-18.3%,-7.5%,2.75%,-3.2%,3.2%
